In paper PMC5349851, “Combinatorial bZIP dimers display complex DNA-binding specificity landscapes”:

Assays:
Assay in all cases: SELEX-seq (CSI, HT-SELEX, round 3); SELEX-seq: 1x PBS (10 mM phosphate, 137 mM NaCl, 2.7 mM KCl) pH 7.6, 2.5 mM DTT, 50 ng/ul poly dI-dC, 0.1% BSA, 50 nM biotinylated bZIP (1:3 with partner for heterodimers), 100 nM library, room temperature, 1 h, 3 rounds; high values mean tight binding
Details in all cases: protein: recombinant;recombinant; copies: 1;1; dsDNA, one strand shown
[1] = biological target: FOS;MAFB (Homo sapiens;Homo sapiens, UniProt P01100;Q9Y5Q3 128-201;212-305, |)
Chain of FOS;MAFB (P01100 other isoform, or with tags, fused parts or gaps |, chain 1 of 2): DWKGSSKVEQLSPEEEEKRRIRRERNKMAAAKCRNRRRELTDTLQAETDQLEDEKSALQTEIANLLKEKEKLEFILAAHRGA
Chain of FOS;MAFB (Q9Y5Q3 other isoform, or with tags, fused parts or gaps |, chain 2 of 2): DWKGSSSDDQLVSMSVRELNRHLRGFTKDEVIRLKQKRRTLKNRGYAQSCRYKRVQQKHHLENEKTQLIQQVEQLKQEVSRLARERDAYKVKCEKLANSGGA

[2] = biological target: FOS;BATF2 (Homo sapiens;Homo sapiens, UniProt P01100;Q8N1L9 128-201;8-85, |)
Chain of FOS;BATF2 (P01100 other isoform, or with tags, fused parts or gaps |): as the sequence (P01100 other isoform, or with tags, fused parts or gaps |, chain 1 of 2) above

[3] = biological target: FOS;CREB3 (Homo sapiens;Homo sapiens, UniProt P01100;O43889 128-201;141-221, |)
Chain of FOS;CREB3 (P01100 other isoform, or with tags, fused parts or gaps |, chain 1 of 2): as above
Chain of FOS;CREB3 (O43889 other isoform, or with tags, fused parts or gaps |, chain 2 of 2): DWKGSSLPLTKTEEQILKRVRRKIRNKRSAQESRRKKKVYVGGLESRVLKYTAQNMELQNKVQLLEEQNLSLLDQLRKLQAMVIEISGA

[4] = biological target: T1, ATF5;CEBPE (Homo sapiens;Homo sapiens, UniProt Q9Y2D1;Q15744 199-275;195-267, |)
T1 sequence 1: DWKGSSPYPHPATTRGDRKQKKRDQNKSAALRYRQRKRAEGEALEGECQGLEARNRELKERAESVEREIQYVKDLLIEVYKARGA
T1 sequence 2: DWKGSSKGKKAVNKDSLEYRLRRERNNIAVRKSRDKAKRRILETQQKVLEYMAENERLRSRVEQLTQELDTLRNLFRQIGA

[5] = biological target: T2, ATF5;JUNB (Homo sapiens;Homo sapiens, UniProt Q9Y2D1;P17275 199-275;259-332, |)
T2 sequence 1: T1 sequence 1
T2 sequence 2: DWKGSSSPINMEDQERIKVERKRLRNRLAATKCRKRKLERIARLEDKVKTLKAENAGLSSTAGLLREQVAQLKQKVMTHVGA

[6] = biological target: T3, ATF5;BATF (Homo sapiens;Homo sapiens, UniProt Q9Y2D1;Q16520 199-275;17-90, |)
T3 sequence 1: T1 sequence 1
T3 sequence 2: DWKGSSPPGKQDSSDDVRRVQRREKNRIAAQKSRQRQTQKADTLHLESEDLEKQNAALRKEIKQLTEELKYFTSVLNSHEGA

[7] = biological target: ATF5;FOS (Homo sapiens;Homo sapiens, UniProt Q9Y2D1;P01100 199-275;128-201, |)
Chain of ATF5;FOS (P01100 other isoform, or with tags, fused parts or gaps |): as the sequence (P01100 other isoform, or with tags, fused parts or gaps |, chain 1 of 2) above

[8] = biological target: T4, ATF5;CREB3L1 (Homo sapiens;Homo sapiens, UniProt Q9Y2D1;Q96BA8 199-275;281-358, |)
T4 sequence 1: T1 sequence 1
T4 sequence 2: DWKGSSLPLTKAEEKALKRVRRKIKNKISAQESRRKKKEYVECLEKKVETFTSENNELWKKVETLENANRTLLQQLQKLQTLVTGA

[9] = biological target: FOS;NFE2L1 (Homo sapiens;Homo sapiens, UniProt P01100;Q14494 128-201;609-725, |)
Chain of FOS;NFE2L1 (P01100 other isoform, or with tags, fused parts or gaps |, chain 1 of 2): as the sequence (P01100 other isoform, or with tags, fused parts or gaps |, chain 1 of 2) above
Chain of FOS;NFE2L1 (Q14494 other isoform, or with tags, fused parts or gaps |, chain 2 of 2): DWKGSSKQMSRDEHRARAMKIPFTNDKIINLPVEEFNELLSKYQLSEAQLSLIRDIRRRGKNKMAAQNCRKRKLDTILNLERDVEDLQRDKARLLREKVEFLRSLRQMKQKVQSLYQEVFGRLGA

[10] = biological target: FOS;CREB3L3 (Homo sapiens;Homo sapiens, UniProt P01100;Q68CJ9 128-201;234-311, |)
Chain of FOS;CREB3L3 (P01100 other isoform, or with tags, fused parts or gaps |, chain 1 of 2): as the sequence (P01100 other isoform, or with tags, fused parts or gaps |, chain 1 of 2) above
Chain of FOS;CREB3L3 (Q68CJ9 other isoform, or with tags, fused parts or gaps |, chain 2 of 2): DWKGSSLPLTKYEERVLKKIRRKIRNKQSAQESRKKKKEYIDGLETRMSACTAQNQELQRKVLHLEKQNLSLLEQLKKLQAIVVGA

Sequence	binding signal [1]	binding signal [2]	binding signal [3]	binding signal [4]	binding signal [5]	binding signal [6]	binding signal [7]	binding signal [8]	binding signal [9]	binding signal [10]
CCTGACGTCA	0.0128 relative CSI intensity (max = 1)	0.00375 relative CSI intensity (max = 1)	0.0122 relative CSI intensity (max = 1)	0.073 relative CSI intensity (max = 1)	0.0543 relative CSI intensity (max = 1)	0.0188 relative CSI intensity (max = 1)	0.0125 relative CSI intensity (max = 1)	0.00567 relative CSI intensity (max = 1)	–	–
ATGACGTCAT	0.278 relative CSI intensity (max = 1)	1 relative CSI intensity (max = 1)	1 relative CSI intensity (max = 1)	0.364 relative CSI intensity (max = 1)	1 relative CSI intensity (max = 1)	0.864 relative CSI intensity (max = 1)	1 relative CSI intensity (max = 1)	1 relative CSI intensity (max = 1)	0.472 relative CSI intensity (max = 1)	0.751 relative CSI intensity (max = 1)
ATGACGCAAT	0.0613 relative CSI intensity (max = 1)	0.00476 relative CSI intensity (max = 1)	0.0275 relative CSI intensity (max = 1)	0.245 relative CSI intensity (max = 1)	0.00597 relative CSI intensity (max = 1)	0.00602 relative CSI intensity (max = 1)	0.024 relative CSI intensity (max = 1)	–	0.49 relative CSI intensity (max = 1)	0.00168 relative CSI intensity (max = 1)
ATGATGCAAT	0.0246 relative CSI intensity (max = 1)	–	0.00378 relative CSI intensity (max = 1)	0.402 relative CSI intensity (max = 1)	0.00145 relative CSI intensity (max = 1)	0.00475 relative CSI intensity (max = 1)	–	0.00221 relative CSI intensity (max = 1)	0.174 relative CSI intensity (max = 1)	0.00314 relative CSI intensity (max = 1)
ATGACGGAAT	0.00352 relative CSI intensity (max = 1)	–	0.0131 relative CSI intensity (max = 1)	0.047 relative CSI intensity (max = 1)	0.00218 relative CSI intensity (max = 1)	–	0.0159 relative CSI intensity (max = 1)	–	0.00712 relative CSI intensity (max = 1)	0.00582 relative CSI intensity (max = 1)
ATGACGTAAT	0.0637 relative CSI intensity (max = 1)	0.0531 relative CSI intensity (max = 1)	–	0.189 relative CSI intensity (max = 1)	0.0445 relative CSI intensity (max = 1)	0.0375 relative CSI intensity (max = 1)	0.00734 relative CSI intensity (max = 1)	0.00877 relative CSI intensity (max = 1)	0.12 relative CSI intensity (max = 1)	0.0238 relative CSI intensity (max = 1)
